Laboratory results as given in PubChem BioAssay AID1645879 (National Center for Advancing Translational Sciences (NCATS), 2021).
Inconclusive results are not listed. A call without a number means that no potency is given here. Calls of active or inactive are those of the source. Calls follow the shape of the dose curve; as a rule, active = well fitted inhibition curve with a large enough effect; inconclusive = small, poorly fitted or top-dose-only effect; inactive = no such curve, though single readings can be large or run the other way.

Assay: Counterscreen qHTS assay for inhibitors of N-terminal methyltransferase 1 (NTMT1): SPKRIA Counterscreen Assay
Conditions: biochemical qHTS; series mostly up to 99.2 µM
Description: Assay Submitter (PI): Rong Huang Ph.D,
Purdue University, West Lafayette, IN 47907
The N-terminal methytransferase 1 is the first methyltransferase that methylates protein alpha-N-amines and plays an important role in regulating cell mitosis, chromatin interactions and DNA repair. It is observed to be over-expressed in various cancer patient tissues like malignant melanoma and colorectal cancer tissues. Knockdown of NTMT1 in cancer cells causes cell mitotic defects and enhances sensitivity to DNA damaging chemotherapeutics. […] These critical cellular processes in which NTMT1 is implicated, coupled with emerging links to cellular dysfunction, strengthen the inference that NTMT1 is a compelling novel anticancer target. Progress have been made in understanding the molecular properties of NTMT1 and the biological consequences of protein alpha-N-terminal methylation, but there are no specific small molecule probes available for NTMT1 to fully characterize its MTase activity. To address this unmet need, a panel of assay is created and established to enable quantitative high-throughput screening (qHTS) for novel, potent, and selective small molecule NTMT1 inhibitors. Two orthogonal qHTS that use different reagents (ThioGlo vs. MTaseGlo) are developed for primary robotic screening against the NCATS chemical library of more than 400,000 small molecules. Identified inhibitors are reacquired, validated, and further characterized.
MTaseGlo Assay is a luminescence screen that measure the activity of methyltransferases based on the reaction product S-adenosyl homocysteine (SAH). The substrate SAM is converted to SAH upon enzyme activation. MTase-Glo reagent and detection solution convert SAH to ATP and measure the light from the luciferase reaction. Nicotinamide N-methyltransferase (NNMT) is a cystolic enzyme that catalyzes the transfer of a methyl group from the co-factor SAM onto the substrate, nicotinamide (NA) to form 1-methyl-nicotinamide (MNA) and SAH. NNMT MTaseGlo assay is used as a counterscreen to evaluate selectivity of identified inhibitors.
SPKRIA and Ac-RCC-10 control is provided by the Huang laboratory.
PROTOCOL TABLE; SEQUENCE No. (e.g., 1, 2, 3, etc.); […] (e.g., Cells, Incubation, Reagent, etc.); VALUE; DESCRIPTION
1; Reagent; 3 uL; dispense assay buffer.
2; Compound; 23 nL; pin compounds and control into the assay plate.
3; Time; 15 min; room temperature incubation.
4; Reagent; 1 uL; dispensed [4x] substrate or buffer.
5; Time; 30 min; incubate at room temperature.
6; Reagent; 1 uL; dispense MTase-Glo Reagent (R).
7; Time; 30 min; incubate at room temperature.
8; Reagent; 5 uL; dispense [1x] MTase-Glo Detection Solution to allow for ADP to be converted to ATP.
9; Centrifugation; 1,000 RPMs; assay plates were centrifuged.
10; Incubation; 30 min; room temperature.
11; Detection; Luminescence; ViewLux plate reader (clear filter, 10 second exposure).
NOTES (numbers refer to Sequence numbers above; values are from representative experiments)
1; Dispense the assay buffer into Greiner 1536-well black / solid bottom assay plate (Greiner Bio One, Monroe, NC).
2; Pin control inhibitor Ac-RCC1-10 at a final concentration range of 234 nM to 143 uM using a Wako Pin Tool (Wako Automation USA) equipped with a 1536-slotted pin array (Wako Automation, Richmond, VA). Pin compound library into the assay plates (columns 5 - 48) at a final concentration range of 97 nM to 250 uM.
3; Incubate the assay plates at room temperature.
4; Dispense 1 uL of substrate SPKRIA solution (final concentration 1 uM) or 1 uL buffer was added to the wells bringing the final assay volume to 4uL. The assay plate was covered with metal lids.
5; Incubate the assay plate at room temperature.
6; Dispense 1 uL of 5x MTase-Glo Reagent in the assay plate.
7; Incubate at room temperature to allow for SAH to be converted to ADP
8; Dispense 5 uL of 5x MTase-Glo Detection Solution in the assay plate to allow for ADP to be converted to ATP.
9; Assay plates were centrifuged for 15 seconds.
[…]

| Structure (SMILES) | Potency |
| --- | --- |
| COc1cc2c(cc1O)CC[C@H]1[C@@H]2CC[C@]2(C)[C@H](O)CC[C@@H]12 | 50.1 µM (active) |
| O=c1cc(-c2ccccc2)oc2ccccc12 | 112 µM (active) |
| COc1cccc(C(=O)Nc2nc3c(s2)CCCC3)c1 | 50.1 µM (active) |
| O=C(Nc1noc2ccccc12)c1ccc(F)cc1 | 39.8 µM (active) |
| c1cncc(-c2ccc3ncnc(NCc4cccs4)c3c2)c1 | 44.7 µM (active) |
| Cc1c(Cl)ccc2sc(N3CCN(C(=O)C4CC4)CC3)nc12 | inactive |
| O=C(O)c1cccc(-c2noc(-c3ccccc3F)n2)c1 | inactive |
| Cc1cccc(C(=O)Nc2sc3c(c2C(=O)O)CCCC3)c1 | 50.1 µM (active) |
| OCc1cccc(-c2noc(-c3ccccc3F)n2)c1 | inactive |
| Clc1ccc2ncc(-c3cccc(NC4CCNC4)n3)n2c1 (stereo not given) | inactive |
| Cc1ccnc(NC(=S)N2CCNCC2)c1 | inactive |
| CC(C)(C)c1ccc(-c2csc(N3CCC(C(N)=O)CC3)n2)cc1 | inactive |
| COc1cccc(/C=C/c2nc(C#N)c(NCCN(C)C)o2)c1 | inactive |
| Cc1cc2c(s1)c1cnn(Cc3cccc(C)c3F)c(=O)c1n2C | inactive |
| Cc1cc(C)nc(NC(=S)N2CCN(c3ccncc3)CC2)c1 | inactive |
| CC(=O)Nc1sc2c(c1-c1nc3ccccc3s1)CNC2 | inactive |
| COc1ccc2[nH]c(S(=O)Cc3ncc(C)c(OC)c3C)nc2n1 (stereo not given) | inactive |
| O=c1[nH]cnc2nc[nH]c12 | inactive |

| Structure (SMILES) | Potency |
| --- | --- |
| COCCCNC(=O)CSc1c2c(nc3ccc(Cl)cc13)CCCC2 | inactive |
| Oc1ccc(Cl)cc1Nc1nc2ccccc2n2cnnc12 | inactive |
| CCCn1c(/C=C/c2ccccc2)nc2ccccc21 | inactive |
| COc1cc(/C=C\c2ccc(O)cc2)cc(OC)c1 | inactive |
| Cc1ccc(-n2ncc3c(NCCO)ncnc32)cc1Cl | 31.6 µM (active) |
| COc1cc(C)c(/C=C/C(C)=C/C=C/C(C)=C/C(=O)O)c(C)c1C | inactive |
| CC(=O)C1CCC2C3CCC4=CC(=O)CCC4(C)C3CCC12C (stereo not given) | inactive |
| O=C(c1ccc(/C=C/c2n[nH]c3ccccc23)cc1)N1CCNCC1 | inactive |
| O=C(Nc1noc2ccccc12)c1c(F)cccc1F | inactive |
| O=C(Nc1nc2c(s1)CCCC2)c1ccccc1F | 39.8 µM (active) |
| Cc1cc(C)n2c(Nc3c(C)cccc3C)c(-c3ccsc3)nc2n1 | inactive |
| COc1ccc(Nc2ncnc3sc4c(c23)CCCC4)cc1 | 20 µM (active) |
| Cc1ccc(-n2ncc3c(NCCCN(C)C)ncnc32)cc1Cl | 44.7 µM (active) |
| O=c1c2cc3c(cc2nc2sc(Nc4ccccc4)nn12)OCO3 | inactive |
| Oc1cccc(Nc2cc(-c3ccccc3)ncn2)c1 | 39.8 µM (active) |
| COc1ccc(C(=O)Nc2noc3ccccc23)cc1 | 39.8 µM (active) |
| CCCNC(=O)CSc1c(CCC)cnc2c1c(=O)n(C)c(=O)n2C | inactive |
